Laboratory results reported in the supplement of paper PMC11732987, “Enantioselective OTUD7B fragment discovery through chemoproteomics screening and high-throughput optimisation” (Communications Chemistry, 2025).

Legend:
Test in all cases: log2 ratio of Biotin-Ahx-Ub-VS probe labelling (fragment/DMSO); higher = less target engagement (more negative = stronger competition), active = hit call of the paper (q ≤ 0.05, log2 ratio ≤ -1)
Details in all cases: compound concentration: 200 uM; treatment time: 3 h
OTUD6B = biological target: T1, OTUD6B (UniProt Q8N6M0)
T1 sequence (whole entry): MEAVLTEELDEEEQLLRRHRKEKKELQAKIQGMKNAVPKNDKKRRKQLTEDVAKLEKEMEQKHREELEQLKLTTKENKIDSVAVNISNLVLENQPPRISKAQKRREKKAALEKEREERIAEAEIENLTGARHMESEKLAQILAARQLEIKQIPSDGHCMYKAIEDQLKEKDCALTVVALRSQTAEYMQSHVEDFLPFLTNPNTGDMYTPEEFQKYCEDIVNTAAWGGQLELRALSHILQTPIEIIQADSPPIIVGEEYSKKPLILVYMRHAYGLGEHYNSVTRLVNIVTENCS
In short: (§1)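 Fragment (200 µM) or vehicle was incubated for 3 h with triplicate HEK293T lysate samples of 495 µg, which were then treated with Biotin-Ahx-Ub-VS at 0.5 µM final for 1 h. Labelled DUBs were enriched on NeutrAvidin, digested with LysC and trypsin, and analysed by diaPASEF LC-MS/MS. Values are average log2 fragment/vehicle ratios from an unpaired t-test on global-median-normalised Spectronaut label-free quantities, using proteins with ≥2 unique peptides.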

OTUD7B = biological target: T2, OTUD7B (UniProt Q6GQQ9)
T2 sequence (whole entry): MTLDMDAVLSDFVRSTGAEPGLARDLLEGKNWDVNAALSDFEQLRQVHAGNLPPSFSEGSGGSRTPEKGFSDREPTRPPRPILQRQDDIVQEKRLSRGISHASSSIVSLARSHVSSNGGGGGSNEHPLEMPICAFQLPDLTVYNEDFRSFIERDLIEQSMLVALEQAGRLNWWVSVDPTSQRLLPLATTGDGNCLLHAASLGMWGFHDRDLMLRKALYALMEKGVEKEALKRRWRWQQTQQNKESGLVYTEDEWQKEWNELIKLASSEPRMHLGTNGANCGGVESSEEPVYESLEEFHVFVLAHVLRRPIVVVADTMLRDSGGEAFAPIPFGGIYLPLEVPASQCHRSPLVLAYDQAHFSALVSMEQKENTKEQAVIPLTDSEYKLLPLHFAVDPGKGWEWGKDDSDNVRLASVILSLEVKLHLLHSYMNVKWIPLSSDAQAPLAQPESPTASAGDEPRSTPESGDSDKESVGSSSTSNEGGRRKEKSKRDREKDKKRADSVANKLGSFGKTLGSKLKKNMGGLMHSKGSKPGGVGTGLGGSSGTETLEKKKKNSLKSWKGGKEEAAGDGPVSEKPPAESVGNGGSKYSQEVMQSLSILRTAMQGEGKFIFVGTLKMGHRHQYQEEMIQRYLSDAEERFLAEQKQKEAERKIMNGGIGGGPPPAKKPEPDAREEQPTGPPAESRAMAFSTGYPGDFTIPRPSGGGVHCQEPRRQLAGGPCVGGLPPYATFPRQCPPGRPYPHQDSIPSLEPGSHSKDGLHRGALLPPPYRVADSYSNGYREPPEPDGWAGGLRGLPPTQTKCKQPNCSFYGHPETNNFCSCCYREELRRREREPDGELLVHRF
In short: as §1

PRPF8 = PRPF8 (UniProt Q6P2Q9)
In short: as §1

PSMD7 = biological target: T3, PSMD7 (UniProt P51665)
T3 sequence (whole entry): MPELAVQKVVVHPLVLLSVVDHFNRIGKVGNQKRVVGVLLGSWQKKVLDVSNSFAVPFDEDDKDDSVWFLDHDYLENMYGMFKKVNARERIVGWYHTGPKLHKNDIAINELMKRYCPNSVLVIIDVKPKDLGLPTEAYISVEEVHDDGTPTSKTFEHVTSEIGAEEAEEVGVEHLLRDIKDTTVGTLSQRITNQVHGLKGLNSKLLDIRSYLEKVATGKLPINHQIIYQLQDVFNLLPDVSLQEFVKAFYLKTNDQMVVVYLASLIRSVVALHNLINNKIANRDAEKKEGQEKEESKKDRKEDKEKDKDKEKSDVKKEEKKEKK
In short: as §1

UCHL1 = UCHL1 (UniProt P09936)
UCHL1, sequence (P09936 whole entry, looked up): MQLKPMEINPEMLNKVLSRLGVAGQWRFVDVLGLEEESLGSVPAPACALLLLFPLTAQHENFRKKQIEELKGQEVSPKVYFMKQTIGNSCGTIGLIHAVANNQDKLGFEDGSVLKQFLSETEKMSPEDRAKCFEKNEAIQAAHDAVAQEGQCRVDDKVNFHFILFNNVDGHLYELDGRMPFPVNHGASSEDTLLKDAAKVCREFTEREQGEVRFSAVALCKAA
In short: as §1

UCHL3 = biological target: T4, UCHL3 (UniProt P15374)
T4 sequence (whole entry): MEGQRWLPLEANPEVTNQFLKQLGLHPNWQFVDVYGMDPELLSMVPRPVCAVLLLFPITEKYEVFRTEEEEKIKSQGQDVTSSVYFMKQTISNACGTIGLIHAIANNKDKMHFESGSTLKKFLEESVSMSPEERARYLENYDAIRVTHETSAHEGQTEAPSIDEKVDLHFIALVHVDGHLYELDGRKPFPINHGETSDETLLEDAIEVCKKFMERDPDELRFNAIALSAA
In short: as §1

UCHL5 = biological target: T5, UCHL5 (UniProt Q9Y5K5)
T5 sequence (whole entry): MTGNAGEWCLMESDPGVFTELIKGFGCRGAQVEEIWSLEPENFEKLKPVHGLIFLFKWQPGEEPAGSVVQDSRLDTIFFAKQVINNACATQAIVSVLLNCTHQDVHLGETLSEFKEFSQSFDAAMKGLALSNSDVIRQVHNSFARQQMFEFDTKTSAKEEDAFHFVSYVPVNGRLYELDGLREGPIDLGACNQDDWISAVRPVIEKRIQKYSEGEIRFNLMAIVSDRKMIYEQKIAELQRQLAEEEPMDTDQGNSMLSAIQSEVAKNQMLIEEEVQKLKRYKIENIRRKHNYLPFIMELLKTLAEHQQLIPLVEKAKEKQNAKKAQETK
In short: as §1

USP10 = USP10 (UniProt Q14694)
USP10, sequence (Q14694 whole entry): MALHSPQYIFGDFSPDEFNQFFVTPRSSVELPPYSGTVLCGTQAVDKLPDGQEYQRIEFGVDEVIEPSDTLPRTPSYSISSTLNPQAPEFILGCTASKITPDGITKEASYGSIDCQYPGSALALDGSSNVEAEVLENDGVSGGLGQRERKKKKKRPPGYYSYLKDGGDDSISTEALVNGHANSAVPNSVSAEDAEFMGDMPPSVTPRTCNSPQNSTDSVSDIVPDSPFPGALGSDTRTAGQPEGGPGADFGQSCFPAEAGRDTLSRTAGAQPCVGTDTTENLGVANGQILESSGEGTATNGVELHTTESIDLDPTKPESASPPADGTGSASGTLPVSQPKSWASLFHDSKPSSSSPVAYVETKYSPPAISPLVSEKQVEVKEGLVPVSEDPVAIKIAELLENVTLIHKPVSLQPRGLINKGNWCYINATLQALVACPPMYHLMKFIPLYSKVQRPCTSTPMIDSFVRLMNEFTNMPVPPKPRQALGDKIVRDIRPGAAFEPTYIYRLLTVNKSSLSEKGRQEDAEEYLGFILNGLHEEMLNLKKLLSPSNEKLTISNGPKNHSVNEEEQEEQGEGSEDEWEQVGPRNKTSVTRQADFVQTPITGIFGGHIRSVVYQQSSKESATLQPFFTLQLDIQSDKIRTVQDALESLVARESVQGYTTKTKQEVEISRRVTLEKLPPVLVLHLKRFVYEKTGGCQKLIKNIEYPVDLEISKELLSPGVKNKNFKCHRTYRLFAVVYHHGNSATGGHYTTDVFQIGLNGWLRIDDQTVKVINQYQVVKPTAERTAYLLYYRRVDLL
In short: as §1

USP15 = biological target: T6, USP15 (UniProt Q9Y4E8)
T6 sequence (whole entry): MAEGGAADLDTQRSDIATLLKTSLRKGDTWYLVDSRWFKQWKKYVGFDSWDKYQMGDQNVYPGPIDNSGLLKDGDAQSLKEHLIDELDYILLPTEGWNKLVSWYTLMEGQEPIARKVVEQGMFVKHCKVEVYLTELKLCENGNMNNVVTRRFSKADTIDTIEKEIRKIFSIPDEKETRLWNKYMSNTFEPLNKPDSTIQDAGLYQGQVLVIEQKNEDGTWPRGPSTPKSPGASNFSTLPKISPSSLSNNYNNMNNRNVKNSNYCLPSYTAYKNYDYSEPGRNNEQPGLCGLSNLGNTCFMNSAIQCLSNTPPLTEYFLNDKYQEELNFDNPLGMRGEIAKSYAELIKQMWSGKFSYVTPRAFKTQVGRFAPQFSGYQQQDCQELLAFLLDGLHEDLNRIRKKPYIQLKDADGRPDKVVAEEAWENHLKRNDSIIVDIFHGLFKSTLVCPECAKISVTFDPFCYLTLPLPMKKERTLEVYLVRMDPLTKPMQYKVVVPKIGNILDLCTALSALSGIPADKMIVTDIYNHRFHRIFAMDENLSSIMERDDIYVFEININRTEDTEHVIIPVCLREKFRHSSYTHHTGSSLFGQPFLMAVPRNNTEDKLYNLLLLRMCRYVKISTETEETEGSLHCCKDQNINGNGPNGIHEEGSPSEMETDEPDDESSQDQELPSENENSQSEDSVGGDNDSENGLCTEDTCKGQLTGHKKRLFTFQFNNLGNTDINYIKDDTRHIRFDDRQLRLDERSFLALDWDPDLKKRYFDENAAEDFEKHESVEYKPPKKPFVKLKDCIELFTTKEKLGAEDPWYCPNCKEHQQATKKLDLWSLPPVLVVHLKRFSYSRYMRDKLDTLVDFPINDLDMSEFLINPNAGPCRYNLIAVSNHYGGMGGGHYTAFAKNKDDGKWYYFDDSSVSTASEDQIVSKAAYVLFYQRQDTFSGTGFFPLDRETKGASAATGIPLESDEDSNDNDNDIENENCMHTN
In short: as §1

USP16 = USP16 (UniProt Q9Y5T5)
USP16, sequence (Q9Y5T5 whole entry, looked up): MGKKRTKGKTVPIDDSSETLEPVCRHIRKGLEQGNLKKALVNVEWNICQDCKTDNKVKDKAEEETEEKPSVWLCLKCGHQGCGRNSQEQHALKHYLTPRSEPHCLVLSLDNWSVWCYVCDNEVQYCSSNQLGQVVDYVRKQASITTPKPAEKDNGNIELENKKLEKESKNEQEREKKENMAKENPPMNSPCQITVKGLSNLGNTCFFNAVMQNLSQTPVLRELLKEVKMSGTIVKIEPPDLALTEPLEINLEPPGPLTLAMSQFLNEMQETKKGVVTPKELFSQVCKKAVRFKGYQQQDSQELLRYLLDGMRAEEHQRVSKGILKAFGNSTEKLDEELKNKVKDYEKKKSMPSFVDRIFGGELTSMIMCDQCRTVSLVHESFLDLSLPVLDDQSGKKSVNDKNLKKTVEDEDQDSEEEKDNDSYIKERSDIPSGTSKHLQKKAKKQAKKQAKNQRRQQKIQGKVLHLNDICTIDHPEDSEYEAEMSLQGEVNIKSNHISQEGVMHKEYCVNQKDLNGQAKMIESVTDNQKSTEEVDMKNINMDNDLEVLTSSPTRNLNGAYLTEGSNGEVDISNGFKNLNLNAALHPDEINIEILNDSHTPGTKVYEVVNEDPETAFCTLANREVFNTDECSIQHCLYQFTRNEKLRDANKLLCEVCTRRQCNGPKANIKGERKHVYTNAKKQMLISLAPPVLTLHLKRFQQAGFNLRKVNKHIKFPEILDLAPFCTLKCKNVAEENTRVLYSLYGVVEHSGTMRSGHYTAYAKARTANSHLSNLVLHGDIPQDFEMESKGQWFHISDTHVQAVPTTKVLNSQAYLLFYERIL
In short: as §1

Measured: log2 ratio of Biotin-Ahx-Ub-VS probe labelling

O=C(CCl)NCCc1cccc2ccccc12
inactive: OTUD6B 0.0475 | OTUD7B -0.286 | PRPF8 0.117 | PSMD7 0.0665 | UCHL1 -0.978 | UCHL3 0.331 | UCHL5 -0.029 | USP10 -0.0479 | USP15 0.076 | USP16 -0.496
